23 compounds from PubChem BioAssay AID463173 (ICCB-Longwood Screening Facility, Harvard Medical School, 2010) can be followed below.

Out of some 52,000 compounds screened, about 1,700 (3.3%) were called active. No stated cut-off is given here; in the data, active means survival mostly below about 52% (no sharp cut-off); inactive means mostly above about 56%. The full list was thinned out, with actives kept by preference.

In this assay the test system is Wild type. In words: S. aureus survival, RN4220 and DeltatarO strains – OD600, teichoic acid synthesis inhibitors, primary screen (AID 463173). The note with it: S. aureus RN4220 wild type/DeltatarO growth, OD600, 18 h, active compounds read low, screened at 18.75 µg/mL (by protocol).
On to `COc1ccc(NC(=O)C2CCCN(S(=O)(=O)c3ccc(F)cc3)C2)cc1` (stereo not drawn), for which the survival is 85% (inactive). As for `Cc1ccc(C)c(NC(=O)CSc2nnc(CNC(=O)c3ccccc3)n2-c2ccccc2)c1`, the figure is 63% (inactive); as for `Cc1cccc(-n2ncc3c(Nc4c(C)cc(C)cc4C)ncnc32)c1`, 83% (inactive). As for `CCOc1ccc(N(CC(=O)Nc2ccccc2)S(C)(=O)=O)cc1`, the figure is 110% (inactive); as for `Cc1ccc(Cc2nc3ccccc3nc2SCC(=O)N2CCC(C)CC2)cc1`, 77% (inactive). As for `NC(=O)c1cc2n(n1)C(C(F)(F)F)CC(c1ccc(Cl)cc1)N2` (stereo not drawn), the figure is 116% (inactive); as for `O=C(CCCCn1c(=O)c2ccccc2n(Cc2ccccc2Cl)c1=O)NCCc1ccccc1`, 132% (inactive). For `Cc1ccc(Nc2nc(C(N)=O)c(NC(=O)c3ccccc3Br)s2)cc1`, the survival is 71% (inactive). For `COc1ccc(CNC(=O)Cn2ncc3c(=O)oc4ccc(C)cc4c32)c(OC)c1`, the survival is 113% (inactive). For `CC1=C(c2ccc(C(C)C)cc2)S(=O)(=O)N=C1N1CCC(C(=O)NCc2ccco2)CC1` the value was 63% (inactive); for `O=C(Nc1ccc(Cl)cc1)c1ccc2oc(=O)n(Cc3ccccc3)c2c1`, 63% (inactive). For `Cc1cccc(NC(=O)CC2C(=O)OCCN2Cc2ccccc2)c1` (stereo not drawn) the value was 137% (inactive); for `Cc1ccc(CCNC(=O)c2ccc(CS(=O)(=O)Cc3ccccc3F)o2)cc1`, 71% (inactive).

For `COc1ccc(OC)c(-n2cnc3cc(C(=O)NC4CCCC4)ccc32)c1`, the survival is 72% (inactive). For `COc1ccc(NC(=O)c2nnn(CC(=O)Nc3cc(C)cc(C)c3)c2N)c(OC)c1` the value was 139% (inactive); for `COc1ccc2c(c1)c1c(c(=O)n(Cc3ccccc3)c(=O)n1Cc1ccccc1Cl)n2C`, 84% (inactive); for `CCCOc1ccccc1Cn1c(=O)sc2ccccc21`, -5% (active).

With `Cc1ccc(CNC(=O)c2cc(-c3ccc(C)cc3)nc3n[nH]c(-c4cccc([N+](=O)[O-])c4)c23)cc1`, the survival is 74% (inactive). As for `COc1c(C)cccc1C(=O)Nc1cccc2ccc(C)nc12`, the figure is -14% (active); as for `Cc1ccc(CNC(=O)c2ccc3oc(=O)n(Cc4ccccc4)c3c2)cc1`, 57% (inactive); as for `CCc1ccc(OCC(=O)Nc2ccc3c(c2)c2ccccc2n3CC)c(Br)c1`, -6% (active). As for `O=C(O)c1cc(-c2ccccc2)nn1Cc1ccccc1`, the figure is 68% (inactive). As for `O=C(O)CCc1ccc(-c2ccccc2)n1Cc1ccco1`, the figure is 103% (inactive).
